Assay results reported in PubChem BioAssay (Tox21).
Results filed as inconclusive are left out. Entries that show only a call come without a potency. Activity calls are given as the source filed them. Unless noted, calls come from the whole dose curve; as a rule, active = well fitted curve in the direction sought with a large enough effect in the repeat runs; inconclusive = weak or mixed curves; inactive = no such curve, though single readings can be large; an effect the other way counts as inactive or inconclusive.

Columns and labels:
[1] = A CellTox Green Cytotoxicity Assay to monitor cytotoxicity in HEK293 cells - 32 hour (AID 1224881); note: nearly all actives have a fitted effect of over 40% in size; note: potency is the fitted concentration of half-maximal effect
Method in brief: (§1)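 HEK293 cells, 600/well, were preincubated 5 hours and then exposed to compounds at 37 C for up to 40 hours. A cell-impermeant cyanine dye staining dead-cell DNA was read by fluorescence at 0, 8, 16, 24, 32 and 40 h time points.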

[2] = A CellTox Green Cytotoxicity Assay to monitor cytotoxicity in HepG2 cells - 0 hour (AID 1224882); note: nearly all actives have a fitted effect of over 35% in size
Method in brief: (§2)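 HepG2 cells, 600/well, preincubated 5 h with CellTox Green dye, then exposed to Tox21 compounds in DMSO at 37 C for up to 40 h. Dead-cell DNA fluorescence read at the indicated time point.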

[3] = A CellTox Green Cytotoxicity Assay to monitor cytotoxicity in HepG2 cells - 32 hour (AID 1224883); note: nearly all actives have a fitted effect of over 50% in size; note: potency is the fitted concentration of half-maximal effect
Method in brief: as §2

[4] = A CellTox Green Cytotoxicity Assay to monitor cytotoxicity in HEK293 cells - 16 hour (AID 1224888); note: nearly all actives have a fitted effect of over 35% in size
Method in brief: as §1

[5] = A CellTox Green Cytotoxicity Assay to monitor cytotoxicity in HepG2 cells - 8 hour (AID 1224890); note: nearly all actives have a fitted effect of over 45% in size
Method in brief: as §2

[6] = qHTS assay to identify small molecule antagonists of the estrogen receptor alpha (ER-alpha) signaling pathway using the BG1 cell line in the presence of 0.1 nM 17-beta-estradiol - cell viability counter screen (AID 1259241); note: nearly all actives have a fitted effect of over 40% in size; note: potency is the fitted concentration of half-maximal effect
Method in brief: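 VM7Luc4E2 cells (endogenous ER-alpha, 4×ERE-luciferase), hormone-starved 5 days in charcoal-stripped FBS, were treated with compounds plus 0.1 nM 17beta-estradiol for 22 hr at 37C; viability read in same wells as CellTiter-Fluor live-cell protease fluorescence.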

[7] = qHTS assay to identify small molecule antagonists of the androgen receptor (AR) signaling pathway using the MDA cell line in the presence of 0.5 nM R1881 - cell viability counter screen (AID 1259242); note: nearly all actives have a fitted effect of over 45% in size; note: potency is the fitted concentration of half-maximal effect
Method in brief: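 MDA-kb2 cells (MMTV-luciferase, AR/GR responsive) were treated with compounds plus 0.5 nM R1881 (final) for 16 hr at 37C, 0% CO2. Viability was then read in the same wells as live-cell protease fluorescence (CellTiter-Fluor, 30 min).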

[8] = qHTS assay to identify small molecule HDAC inhibitors (AID 1259364); note: nearly all actives have a fitted effect of over 45% in size; note: potency is the fitted concentration of half-maximal effect
Method in brief: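 Wild-type HCT-116 cells, plated overnight at 37 C, exposed to compounds 2 hr at 37 C; luminogenic HDAC-Glo substrate then added 30 min at room temperature. Luminescence reports relative endogenous class I/II HDAC activity.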

[9] = qHTS assay to identify small molecule agonists of the sonic hedgehog signaling (Shh) pathway - cell viability counter screen (AID 1259366); note: nearly all actives have a fitted effect of over 50% in size; note: potency is the fitted concentration of half-maximal effect
Method in brief: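 NIH/3T3-derived 3T3 Gli1-Luc cells (stable Gli1-responsive firefly luciferase reporter) were seeded, rested 4 hr at 37 C/5% CO2, then exposed to compounds in DMSO for 24 hr; viability was read by CellTiter-Fluor fluorescence in the same wells.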

[10] = qHTS assay to identify small molecule agonists of the sonic hedgehog signaling (Shh) pathway (AID 1259368; calls by dose curve; note: series mostly up to about 92 µM; nearly all actives have a fitted effect of over 15% in size)
Method in brief: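 NIH/3T3-derived 3T3Gli1-Luc cells with stably integrated Gli1-driven firefly luciferase, 2,000 cells/well, compounds added after 4 hr. Incubated 24 hr at 37C, 5% CO2; luminescence read after 30 min with luciferase reagent at room temperature.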

[11] = qHTS RealTime-Glo MT Cell Viability Assay in HepG2 cells - 16 hour (AID 1224885); note: nearly all actives have a fitted effect of over 50% in size; note: potency is the fitted concentration of half-maximal effect
Method in brief: (§3)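 Tox21 10K library screened in qHTS format on HepG2 cells carrying RealTime-Glo reagents. Compounds were added after a 5 h preincubation, and the luminescent signal from continuous culture was measured repeatedly during 40 h treatment.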

[12] = qHTS RealTime-Glo MT Cell Viability Assay in HEK293 cells - 24 hour (AID 1224886); note: nearly all actives have a fitted effect of over 50% in size; note: potency is the fitted concentration of half-maximal effect
Method in brief: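 Luminescence generated by NanoLuc from substrate produced by living HEK293 cells served as the viability signal. Each value reflects the reading at its stated time point during continuous 40 h compound exposure at 37 C.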

[13] = qHTS RealTime-Glo MT Cell Viability Assay in HEK293 cells - 8 hour (AID 1224887); note: nearly all actives have a fitted effect of over 50% in size; note: potency is the fitted concentration of half-maximal effect
Method in brief: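 600 cells/well were plated with the nonlytic NanoLuc/prosubstrate reagent, pre-incubated 5 h, then given 23 nL of compound in DMSO. Incubation at 37 C for 40 h, with luminescence from viable-cell-reduced substrate read repeatedly from 0 h.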

[14] = qHTS RealTime-Glo MT Cell Viability Assay in HepG2 cells - 0 hour (AID 1224889); note: nearly all actives have a fitted effect of over 50% in size; note: potency is the fitted concentration of half-maximal effect
Method in brief: as §3

[15] = molecular target: Estrogen receptor (Homo sapiens) (UniProt P03372); assay: qHTS assay to identify small molecule antagonists of the estrogen receptor alpha (ER-alpha) signaling pathway using the BG1 cell line in the presence of 0.1 nM 17-beta-estradiol (AID 1259244); note: nearly all actives have a fitted effect of over 50% in size
Chain of Estrogen receptor (Homo sapiens) (P03372 whole entry, looked up): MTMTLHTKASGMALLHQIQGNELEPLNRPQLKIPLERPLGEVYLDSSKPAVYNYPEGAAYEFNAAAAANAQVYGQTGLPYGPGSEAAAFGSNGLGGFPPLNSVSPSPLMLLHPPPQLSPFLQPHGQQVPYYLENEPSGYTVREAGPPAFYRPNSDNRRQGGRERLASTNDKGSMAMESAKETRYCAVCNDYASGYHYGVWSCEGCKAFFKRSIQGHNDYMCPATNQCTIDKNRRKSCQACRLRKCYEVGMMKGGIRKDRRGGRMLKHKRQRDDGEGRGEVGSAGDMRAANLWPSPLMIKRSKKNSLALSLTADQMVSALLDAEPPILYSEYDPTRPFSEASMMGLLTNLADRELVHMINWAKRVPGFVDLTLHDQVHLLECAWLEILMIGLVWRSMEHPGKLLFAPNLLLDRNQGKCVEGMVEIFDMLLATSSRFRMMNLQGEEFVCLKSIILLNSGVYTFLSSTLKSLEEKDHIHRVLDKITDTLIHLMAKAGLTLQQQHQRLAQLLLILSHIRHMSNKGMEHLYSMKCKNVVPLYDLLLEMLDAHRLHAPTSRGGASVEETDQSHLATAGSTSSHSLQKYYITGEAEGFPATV
Method in brief: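 VM7Luc4E2 cells (endogenous full-length ER-alpha, 4×ERE-luciferase), kept 5 days in phenol red-free, charcoal-stripped FBS medium; 4,000 cells/well. Compounds added with 0.1 nM (final) 17beta-estradiol, 22 hr at 37C; luminescence read with ONE-Glo after 30 min.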

[16] = qHTS assay to identify small molecule antagonists of the sonic hedgehog signaling (Shh) pathway - cell viability counter screen (AID 1259367); note: nearly all actives have a fitted effect of over 55% in size; note: potency is the fitted concentration of half-maximal effect
Method in brief: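 NIH/3T3-derived Gli1-Luc reporter cells (2,000 per well) rested 4 hr at 37 C, then received DMSO compounds plus conditioned medium. After 23 hr of treatment, CellTiter-Fluor was added for 1 hr at 37C and fluorescence read.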

[17] = qHTS assay to identify small molecule HDAC inhibitors - cell viability counter screen (AID 1259365)
Method in brief: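 Wild-type HCT-116 cells were seeded at 1,500 per well, incubated overnight at 37 C, then exposed to compounds in DMSO for 2hr. Viability was read by CellTiter-Glo luminescence after 30min at room temperature.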

[18] = molecular target: Androgen receptor (Homo sapiens) (UniProt P10275); assay: qHTS assay to identify small molecule antagonists of the androgen receptor (AR) signaling pathway using the MDA cell line in the presence of 0.5 nM R1881 (AID 1259243); note: nearly all actives have a fitted effect of over 50% in size; note: potency is the fitted concentration of half-maximal effect
Chain of Androgen receptor (Homo sapiens) (P10275 whole entry, looked up): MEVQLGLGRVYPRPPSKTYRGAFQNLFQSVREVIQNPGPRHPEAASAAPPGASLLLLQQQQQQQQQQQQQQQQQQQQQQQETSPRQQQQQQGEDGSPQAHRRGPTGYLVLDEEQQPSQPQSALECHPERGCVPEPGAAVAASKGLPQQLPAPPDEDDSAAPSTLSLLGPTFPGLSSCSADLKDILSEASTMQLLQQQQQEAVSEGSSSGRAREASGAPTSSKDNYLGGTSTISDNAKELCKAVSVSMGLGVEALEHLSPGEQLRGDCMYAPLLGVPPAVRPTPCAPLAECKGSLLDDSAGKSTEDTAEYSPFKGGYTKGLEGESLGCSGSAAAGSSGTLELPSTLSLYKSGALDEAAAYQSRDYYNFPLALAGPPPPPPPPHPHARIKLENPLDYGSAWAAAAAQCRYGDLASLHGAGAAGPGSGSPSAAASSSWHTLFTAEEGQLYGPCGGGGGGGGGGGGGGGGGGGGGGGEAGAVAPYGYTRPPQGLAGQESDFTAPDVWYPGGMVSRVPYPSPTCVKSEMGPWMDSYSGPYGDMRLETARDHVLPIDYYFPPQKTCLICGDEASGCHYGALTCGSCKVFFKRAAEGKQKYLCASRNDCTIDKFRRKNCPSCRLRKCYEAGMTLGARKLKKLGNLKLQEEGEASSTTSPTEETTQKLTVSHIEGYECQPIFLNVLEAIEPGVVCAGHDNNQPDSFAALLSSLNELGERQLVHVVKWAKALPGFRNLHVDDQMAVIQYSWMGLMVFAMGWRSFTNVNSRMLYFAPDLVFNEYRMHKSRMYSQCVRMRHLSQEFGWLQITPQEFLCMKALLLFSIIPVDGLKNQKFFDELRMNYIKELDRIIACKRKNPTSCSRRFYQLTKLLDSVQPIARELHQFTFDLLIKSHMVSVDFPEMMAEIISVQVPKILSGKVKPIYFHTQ
Method in brief: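 MDA-kb2 cells (MMTV-luciferase, responsive to AR and GR) at 3,000/well, rested 5 h at 37C, 0% CO2, then given compounds plus 0.5 nM R1881 (final) for 16 hr. Luciferase read with ONE-Glo after 30 min at room temperature.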

[19] = qHTS assay to identify small molecule phospholipidosis (PLD) inducers (AID 1259344; active = well fitted curve in the direction sought with a large enough effect; an effect the other way counts as inactive or inconclusive; note: potency is the fitted concentration of half-maximal effect)
Method in brief: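 HepG2 cells on collagen I, attached 4 h at 37 C, were co-treated with compound and LipidTOX Red dye for 24 h at 37 C, then fixed with paraformaldehyde plus Hoechst 33342 and imaged by high-content microscopy for phospholipid accumulation.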

[20] = A CellTox Green Cytotoxicity Assay to monitor cytotoxicity in HEK293 cells - 8 hour (AID 1224884); note: nearly all actives have a fitted effect of over 35% in size
Method in brief: as §1

O=S(=O)(O)c1ccc(N=Nc2c(O)ccc3ccccc23)cc1
Potency [1]: inactive
Potency [2]: inactive
Potency [3]: inactive
Potency [4]: inactive
Potency [5]: inactive
Potency [6]: 54.5 µM (active)
Potency [7]: 30.6 µM (active)
Potency [8]: 0.686 µM (active)
Potency [9]: 27.3 µM (active)
Potency [10]: inactive

CCCCNS(=O)(=O)c1ccc(C)cc1
Potency [1]: inactive
Potency [2]: inactive
Potency [3]: 4.9 µM (active)
Potency [11]: inactive
Potency [12]: inactive
Potency [13]: inactive
Potency [4]: inactive
Potency [14]: inactive
Potency [5]: inactive
Potency [6]: inactive
Potency [7]: inactive
Potency [15]: inactive
Potency [8]: inactive
Potency [9]: inactive
Potency [16]: inactive
Potency [10]: inactive

C#Cc1ccc(-c2ccccc2F)cc1
Potency [1]: inactive
Potency [2]: inactive
Potency [3]: inactive
Potency [11]: inactive
Potency [12]: inactive
Potency [13]: inactive
Potency [4]: inactive
Potency [14]: inactive
Potency [5]: inactive
Potency [6]: inactive
Potency [7]: inactive
Potency [15]: inactive
Potency [8]: inactive
Potency [17]: inactive
Potency [9]: inactive
Potency [16]: inactive
Potency [10]: inactive

O=S(=O)(O)c1ccc(Nc2nc(Nc3ccc(/C=C/c4ccc(Nc5nc(Nc6ccc(S(=O)(=O)O)cc6)nc(N(CCO)CCO)n5)cc4S(=O)(=O)O)c(S(=O)(=O)O)c3)nc(N(CCO)CCO)n2)cc1
Potency [1]: inactive
Potency [2]: inactive
Potency [3]: inactive
Potency [11]: inactive
Potency [12]: inactive
Potency [13]: inactive
Potency [4]: inactive
Potency [5]: inactive
Potency [7]: inactive
Potency [18]: inactive
Potency [15]: inactive
Potency [8]: inactive
Potency [17]: inactive
Potency [9]: inactive
Potency [10]: inactive

Cc1cc(C(C#N)c2ccc(Cl)cc2)c(Cl)cc1NC(=O)c1cc(I)cc(I)c1O (centres undefined)
Potency [1]: inactive
Potency [2]: inactive
Potency [3]: inactive
Potency [11]: inactive
Potency [12]: inactive
Potency [13]: inactive
Potency [4]: inactive
Potency [5]: inactive
Potency [6]: inactive
Potency [7]: inactive
Potency [19]: inactive
Potency [8]: inactive
Potency [17]: inactive
Potency [9]: inactive
Potency [16]: inactive
Potency [10]: inactive

COc1cc(S(=O)(=O)O)c(C)cc1N=Nc1c(O)ccc2cc(S(=O)(=O)O)ccc12
Potency [1]: inactive
Potency [2]: inactive
Potency [3]: inactive
Potency [12]: inactive
Potency [13]: inactive
Potency [4]: inactive
Potency [5]: inactive
Potency [6]: 21.7 µM (active)
Potency [7]: 24.3 µM (active)
Potency [8]: inactive
Potency [9]: 27.3 µM (active)
Potency [16]: 24.3 µM (active)
Potency [10]: inactive

CCCNCCC
Potency [1]: inactive
Potency [2]: inactive
Potency [3]: inactive
Potency [11]: inactive
Potency [12]: inactive
Potency [13]: inactive
Potency [4]: inactive
Potency [14]: inactive
Potency [5]: inactive
Potency [6]: inactive
Potency [7]: inactive
Potency [8]: inactive
Potency [17]: inactive
Potency [9]: inactive
Potency [10]: inactive

CN1CCN2c3ccccc3Cc3ccccc3C2C1 (centres undefined)
Potency [1]: inactive
Potency [2]: inactive
Potency [20]: inactive
Potency [11]: inactive
Potency [12]: inactive
Potency [13]: inactive
Potency [4]: inactive
Potency [14]: inactive
Potency [5]: inactive
Potency [6]: inactive
Potency [7]: inactive
Potency [15]: inactive
Potency [19]: inactive
Potency [8]: inactive
Potency [9]: inactive
Potency [16]: inactive
Potency [10]: inactive

OC1CCC(C2CCCCC2)CC1 (centres undefined)
Potency [1]: inactive
Potency [2]: inactive
Potency [20]: inactive
Potency [11]: inactive
Potency [12]: inactive
Potency [13]: inactive
Potency [4]: inactive
Potency [5]: inactive
Potency [6]: inactive
Potency [7]: inactive
Potency [15]: inactive
Potency [8]: inactive
Potency [17]: inactive
Potency [9]: inactive
Potency [16]: inactive
Potency [10]: inactive

O=C1C(c2[nH]c3ccc(S(=O)(=O)O)cc3c2O)=Nc2ccc(S(=O)(=O)O)cc21
Potency [1]: inactive
Potency [2]: inactive
Potency [3]: inactive
Potency [11]: inactive
Potency [12]: inactive
Potency [13]: inactive
Potency [4]: inactive
Potency [14]: inactive
Potency [5]: inactive
Potency [6]: inactive
Potency [7]: inactive
Potency [19]: inactive
Potency [8]: 54.5 µM (active)
Potency [9]: inactive
Potency [16]: inactive

CCCCC/C=C\C/C=C\CCCCCCCC(=O)O
Potency [1]: inactive
Potency [2]: inactive
Potency [3]: inactive
Potency [12]: inactive
Potency [13]: inactive
Potency [4]: inactive
Potency [14]: inactive
Potency [5]: inactive
Potency [6]: inactive
Potency [7]: inactive
Potency [15]: inactive
Potency [19]: inactive
Potency [8]: inactive
Potency [17]: inactive
Potency [9]: inactive
Potency [16]: inactive
Potency [10]: inactive

Oc1cc(Cl)cc(Cl)c1Cl
Potency [1]: 50.2 µM (active)
Potency [2]: inactive
Potency [3]: inactive
Potency [11]: inactive
Potency [14]: inactive
Potency [5]: inactive
Potency [6]: inactive
Potency [7]: inactive
Potency [8]: inactive
Potency [17]: inactive
Potency [9]: inactive
Potency [16]: inactive
Potency [10]: inactive

CN1CCN(Cc2cc(-c3ccc4[nH]c(=O)oc4c3)co2)[C@@H](c2ccc(F)cc2)C1
Potency [1]: inactive
Potency [2]: inactive
Potency [3]: 42 µM (active)
Potency [12]: 26.5 µM (active)
Potency [4]: inactive
Potency [14]: inactive
Potency [5]: inactive
Potency [7]: inactive
Potency [8]: inactive
Potency [17]: inactive
Potency [10]: inactive

C=CC(=O)Nc1cc2c(Nc3ccc(F)c(Cl)c3)ncnc2cc1OCCCN1CCOCC1
Potency [1]: 12 µM (active)
Potency [2]: inactive
Potency [3]: 6.01 µM (active)
Potency [11]: 8.49 µM (active)
Potency [12]: 10.7 µM (active)
Potency [13]: 9.52 µM (active)
Potency [4]: inactive
Potency [14]: 9.52 µM (active)
Potency [5]: inactive
Potency [7]: 0.376 µM (active)
Potency [18]: 7.5 µM (active)
Potency [15]: inactive
Potency [19]: 0.891 µM (active)
Potency [8]: inactive
Potency [17]: inactive
Potency [9]: 3.76 µM (active)
Potency [16]: 7.5 µM (active)
Potency [10]: inactive
